Bioassay records: PubChem BioAssay, University of Kansas High Throughput Screening Laboratory
The entries come from a sample that favours hits as a whole.
Pf apPOL inh: Pf-apPOL DNA polymerase inhibition | inhibition, % at 10 µM | Recombinant Pf-apPOL, molecular beacon fluorescence, 1.5 h | AID 1794808 | 210,000 compounds, 0.25% hits
mHTT CaM bind: mHTT-calmodulin interaction abrogation; AID 1671202; inhibition, % at 15 µM; P42858; AlphaScreen His-mHTT/GST-CaM binding, luminescence; 190,000 compounds, 3.6% hits;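 note: 0% = both proteins with DMSO and 100% = one protein alone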
* = called active by the depositor; / = no result shown. Cut-off read from the data, not from the text of the source: active = inhibition above about 50%; inactive = the rest.

SMILES	Pf apPOL inh	mHTT CaM bind
COc1cccc2c1NC(c1ccc([N+](=O)[O-])cc1)C1CC=CC21 (stereo unspecified)	5	70*
Brc1ccc(C2C=C(c3cccs3)Nc3ncnn32)cc1 (stereo unspecified)	-3	17
O=C(O)c1ccccc1-c1ccccc1C(=O)Nc1ccc(Br)cn1	-1	4
CC(=O)c1c(-c2ccccc2)c2cc(Cl)ccc2[nH]c1=O	-4	32
CCOC(=O)N1CCC2(CC1)N=C(c1ccc(C)cc1)CC(c1cc(Cl)ccc1O)N2 (stereo unspecified)	3	3
COc1ccc(C2=NC(C(C)C)NC(c3ccccc3O)C2)cc1OC (stereo unspecified)	-4	78*
CC(C)n1cc2cc(C(=O)N3CCN(Cc4ccccc4F)CC3)sc2c1	3	60*
O=C(c1ccco1)N1CCCC2(CC(c3ccc(Cl)cc3)=CO2)C1 (stereo unspecified)	-6	-15
NC(=O)CSc1nc2ccccc2n1CCOc1ccc(Cl)cc1	2	64*
CCc1cccc(NC(=O)N2CCCC2c2nc(-c3ccccc3OC)no2)c1 (stereo unspecified)	-2	4
CCc1ccc(C2CC(c3cccc(OC)c3)Nc3ncnn32)cc1 (stereo unspecified)	1	-4
CCn1c(C2CCN(Cc3ccccn3)C2)nc2cccnc21 (stereo unspecified)	-44	100*
Cc1ccccc1CC(=O)N1CCc2[nH]nc(C(=O)NC3CCCCC3)c2C1	2	-2
N=c1ccn2c(n1)OCC1C(O)C(O)OC12 (stereo unspecified)	-9	/
CCOc1ccccc1NC(=O)N1CC2CCCN2c2ccccc21 (stereo unspecified)	1	80*
Cc1ccc(C)c(CNC(=O)c2ccc3c(c2)nc2n3CCN(C(C)C)C2=O)c1	3	-12
Cc1[nH]c2ccccc2c1C(C[N+](=O)[O-])c1ccc(F)cc1 (stereo unspecified)	-6	54*
CCOc1ccc(N2C(=O)CC(N3CCN(c4ccc(F)cc4)CC3)C2=O)cc1 (stereo unspecified)	-3	-6
Cc1ccc(N2CC(C(=O)N(C)Cc3ccccc3)CC2=O)cc1Cl (stereo unspecified)	-1	61*
CC(C)NC(=O)c1csc(COc2ccc(Cl)cc2)n1	-9	-5
CCOc1ccccc1C(=O)N1CCc2c(c(C(=O)NCc3ccc(F)cc3)nn2C)C1	-7	73*
COc1cc(C(=O)N2CCC(c3noc(-c4ccccc4C)n3)CC2)cc(OC)c1OC	-2	20
CNC(=O)Cc1csc(NC(=O)C2COCC(=O)N2Cc2ccccc2)n1 (stereo unspecified)	0	-2
COc1ccc(-c2nc3n(n2)C(c2ccc(OC)cc2)C2=C(CCCC2=O)N3)cc1 (stereo unspecified)	-1	47
CCOc1ccc(C2Oc3c(cc(Br)cc3OC)C=C2[N+](=O)[O-])cc1OC (stereo unspecified)	-9	38
SMILES	Pf apPOL inh	mHTT CaM bind
COc1ccc(NC(=O)C2CC2)cc1OC	2	0
Oc1c(C(Nc2cccc(Cl)c2)c2ccccn2)ccc2cccnc12 (stereo unspecified)	-5	100*
O=C(NC1CCCC1)c1csc(N2CCN(c3ccc(F)cc3)CC2)n1	-4	5
COc1ccc(N2CCN(C(=O)c3ccc(Cl)c(Cl)c3)C(C)C2=O)cc1 (stereo unspecified)	-4	23
Cc1ccc(NC(=O)C23CC4CC(CC(C4)C2)C3)c(C)c1	-4	-5
Cc1ccnc(Nc2ccc(N3CCN(C(=O)C4CCCC4)CC3)nn2)c1	-5	55*
COc1ccc2nc3oc(C(=O)Nc4ccc(C)cc4Br)cc3cc2c1	4	-4
c1ccc(OCCOc2ccc(-c3cc(C4CCNCC4)[nH]n3)cc2)cc1	8	62*
O=C(c1ccc2nc(N3C(=O)CCC3=O)sc2c1)N(CCO)c1ccccc1	-4	10
COc1ccc(-c2nccc(C3CCCN(C(=O)c4cccc(F)c4)C3)n2)cc1 (stereo unspecified)	-1	15
Cc1cc(C)c(S(=O)(=O)N2CCC(c3noc(-c4ccccc4)n3)CC2)cc1C	-2	-4
CSc1ccccc1C(=O)NCc1cc(-c2ccc(F)cc2F)on1	-2	-18
O=S(=O)(c1ccc(Br)s1)N1CC(c2nc(-c3cccs3)no2)C1	3	-1
O=C(Nc1nc(C(=O)N2CCN(c3ccccn3)CC2)co1)c1cnccn1	-7	0
Nc1ccc2c(c1)/C(=C/c1ccccc1)c1ccccc1-2	-1	100*
N#Cc1ccccc1Cn1c(=O)n(Cc2ccc3c(c2)OCO3)c(=O)c2ccccc21	0	1
Cc1ccccc1-c1nc(-c2ccccc2Cl)no1	-2	-105
CCC(=O)Nc1cccc(-c2noc(C3CCCN(C(=O)c4cc5ccccc5[nH]4)C3)n2)c1 (stereo unspecified)	-4	59*
CCn1cc(CN2CCC(C(=O)NCc3cccc(Cl)c3)CC2)c2cc(OC)ccc21	1	90*
COc1cc(/C=C2\C(=O)Nc3ccc(Br)cc32)cc(OC)c1O	-89	100*
COc1ccc(-c2oc3c(c2C#CC(C)(C)O)C(OCCO)CC3)cc1 (stereo unspecified)	-9	1
CC(=O)C1=C(C)NC(SCC(=O)c2ccc(F)cc2)=C(C#N)C1c1cccc([N+](=O)[O-])c1 (stereo unspecified)	0	38
CC1Oc2ccccc2C=C1C=C1SC(=S)N(CCC(=O)O)C1=O (stereo unspecified)	-7	53*
Cc1cc2c(cc1C)NC(c1ccc(Cl)c(F)c1)C1=C(CC(C)(C)CC1=O)N2 (stereo unspecified)	6	59*
COc1ccc(NS(C)(=O)=O)cc1	5	-12
SMILES	Pf apPOL inh	mHTT CaM bind
COc1ccc(N=Cc2cc(Br)cc(Cl)c2O)cc1	-11	3
Cn1cc(C(=O)NCCn2nc(-c3ccco3)ccc2=O)nn1	1	-5
COc1ccccc1-c1cnn2c(Nc3ccc(NC(C)=O)cc3)cc(C)nc12	-4	54*
COc1ccc(C2CC(c3ccc(Cl)cc3Cl)Nc3nc(N)nn32)cc1 (stereo unspecified)	-4	42
CC(=O)c1ccc(N2CC(C)OC(C)C2)c([N+](=O)[O-])c1 (stereo unspecified)	-8	/
CCc1c(C(=O)O)nnn1-c1cccc(OC)c1	1	-3
CCn1c(=O)c(-c2ccc(C(=O)NC(C)(C)C)cc2)nc2ccccc21	-1	0
O=c1c2cccc3c2c(nn1Cc1ccccc1Cl)-c1ccccc1-3	-3	-14
Cc1ccccc1NC(=O)CN1C(=O)CC(c2ccccc2)=Nc2cccnc21	13	-5
O=C(NCC1CCCO1)c1cc2n(n1)C(C(F)(F)F)CC(c1ccc(Cl)c(Cl)c1)N2 (stereo unspecified)	-8	54*
CN1CCCc2cc(C(CNC(=O)Cc3cccs3)N3CCOCC3)ccc21 (stereo unspecified)	-17	29
c1ccc2c3c([nH]c2c1)CN(Cc1ccc2c(c1)OCO2)CC3	-2	29
O=C(c1cc2cc(Cl)ccc2[nH]1)N1CCC(c2noc(-c3ccccc3)n2)CC1	8	83*
Fc1cnc(N2CCOCC2)nc1Nc1ccccn1	2	3
COCCCNC(=O)COc1ccc([N+](=O)[O-])cc1	-5	-21
